Potency data for 20 molecules are collected here from PubChem BioAssay (Tox21).

The nature of test [1]: qHTS assay to identify small molecule antagonists of the thyroid receptor (TR) signaling pathway - cell viability counter screen (AID 743064). Note: nearly all actives have a fitted effect of over 50% in size. Note: potency is the fitted concentration of half-maximal effect. In a few lines: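 Fluorescence from CellTiter-Fluor, added after 23.5 h exposure at 37 °C, reported viability of GH3.TRE-Luc cells co-treated with compound and 1 nM T3. Measured in the same wells as the luciferase TR readout.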
(In general: In qHTS, concentration-response curves come from the screen itself.)

The nature of test [2]: qHTS assay to identify small molecule antagonists of the thyroid receptor (TR) signaling pathway (AID 743065). Note: nearly all actives have a fitted effect of over 55% in size. Note: potency is the fitted concentration of half-maximal effect. The method, boiled down:
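Antagonism measured as loss of luciferase signal in GH3 cells stably carrying a TRE-luciferase reporter, co-treated with compound and T3 (1 nM final) for 23.5 h at 37 C. Viability was read in the same well by CellTiter-Fluor.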

Test [3] relates to thyroid hormone receptor (rat, GH3 cells). Description: qHTS assay to identify small molecule agonists of the thyroid receptor (TR) signaling pathway (AID 743066; calls by dose curve).
Test [4] is described as follows: qHTS assay to identify small molecule antagonists of the estrogen receptor alpha (ER-alpha) signaling pathway - cell viability counter screen (AID 743074; calls by dose curve;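 note: HEK293 cells carrying ER-alpha-UAS-bla reporter stimulated with 17beta-estradiol; nearly all actives have a fitted effect of over 45% in size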).
A further test addresses Aromatase (Homo sapiens) (UniProt P11511). The test is described as follows: qHTS assay to identify aromatase inhibitors (AID 743083). Note: series mostly up to about 70 µM; nearly all actives have a fitted effect of over 55% in size.
Test [5] is described as follows: qHTS assay to identify small molecule antagonists of the estrogen receptor alpha (ER-alpha) signaling pathway using the BG1 cell line - cell viability counter screen (AID 743081).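 Note: compound given together with 17beta-estradiol as the ER stimulus; series mostly up to about 70 µM; nearly all actives have a fitted effect of over 45% in size.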

The structures appear in SMILES notation. Results filed as inconclusive are left out. Activity calls are given as the source filed them. Unless noted, calls come from the whole dose curve; as a rule, active = well fitted curve in the direction sought with a large enough effect in the repeat runs; inconclusive = weak or mixed curves; inactive = no such curve, though single readings can be large; an effect the other way counts as inactive or inconclusive.

Chain of Aromatase (Homo sapiens) (P11511 whole entry, looked up): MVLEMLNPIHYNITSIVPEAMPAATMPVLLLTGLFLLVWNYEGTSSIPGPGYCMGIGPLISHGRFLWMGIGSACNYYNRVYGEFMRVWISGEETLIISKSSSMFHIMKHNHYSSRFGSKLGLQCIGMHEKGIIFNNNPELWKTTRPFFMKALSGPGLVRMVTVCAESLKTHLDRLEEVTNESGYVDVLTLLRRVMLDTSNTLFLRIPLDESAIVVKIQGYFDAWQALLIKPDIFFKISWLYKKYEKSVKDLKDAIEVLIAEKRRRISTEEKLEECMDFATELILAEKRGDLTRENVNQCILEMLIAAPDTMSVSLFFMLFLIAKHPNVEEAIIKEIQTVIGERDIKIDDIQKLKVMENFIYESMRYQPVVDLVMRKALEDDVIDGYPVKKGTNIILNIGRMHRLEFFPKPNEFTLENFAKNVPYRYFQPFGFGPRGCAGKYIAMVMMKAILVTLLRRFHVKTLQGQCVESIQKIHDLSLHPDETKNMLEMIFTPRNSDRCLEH

Regarding `CS(=O)(=O)OCCCNCCCOS(C)(=O)=O`, the Potency result (in test [1]; in test [2]; in test [3]; in test [4]; in the test with Aromatase (Homo sapiens)) was “inactive” in each case.

Turning to `CC1(C)S[C@@H]2[C@H](NC(=O)C3(N)CCCCC3)C(=O)N2[C@H]1C(=O)O`, the Potency entry (in test [1]; in test [2]; in test [3]; in test [4]; in test [5]; in the test with Aromatase (Homo sapiens)) was “inactive” throughout.

As for `CC(=O)N[C@@H]([C@@H](O)[C@H](O)[C@H](O)CO)[C@@H](O)CC(=O)C(=O)O`, the Potency result (in test [1]; in test [2]; in test [3]; in test [4]; in test [5]; in the test with Aromatase (Homo sapiens)) was “inactive” each time.

`Cc1ccc(S(=O)(=O)NC(=O)N[C@@H](C)Cc2ccccc2)cc1`: the Potency entry (in test [1]; in test [2]; in test [3]; in test [4]; in test [5]; with Aromatase (Homo sapiens)) was “inactive” each time.

With `O=C1CCC(=O)N1CO`, the Potency entry (in test [1]; in test [2]; in test [3]; in test [4]; in test [5]; in the test with Aromatase (Homo sapiens)) was “inactive” each time.

On to `CS(=O)(=O)Nc1cc2occ(NC=O)c(=O)c2cc1Oc1ccccc1`, for which the Potency result (in test [1]; in test [2]; in test [3]; in test [4]; in test [5]; with Aromatase (Homo sapiens)) was “inactive” throughout.

As for `CCCCCCCCCCCCCCCC(=O)OCCC1CCN(CCCN2c3ccccc3Sc3ccc(S(=O)(=O)N(C)C)cc32)CC1`, the Potency result (in test [1]; in test [2]; in test [3]; in test [4]; in the test with Aromatase (Homo sapiens)) was “inactive” in each case.

Take `O=P(O)(O)C(Sc1ccc(Cl)cc1)P(=O)(O)O`: the Potency entry (in test [1]; in test [2]; in test [3]; in test [4]; with Aromatase (Homo sapiens)) was “inactive” each time.

With `Cc1ncc(C[n+]2csc(CCOP(=O)(O)OP(=O)(O)O)c2C)c(N)n1`, the Potency result (in test [1]; in test [2]; in test [3]; in test [4]; in test [5]; in the test with Aromatase (Homo sapiens)) was “inactive” in each case.

With `OC1OC[C@@H](O)[C@H](O)[C@@H]1O` (stereo not given in full), the Potency entry (in test [1]; in test [2]; in test [3]; in test [4]; in test [5]; in the test with Aromatase (Homo sapiens)) was “inactive” each time.

With `CCCc1nc(C(C)(C)O)c(C(=O)OCc2oc(=O)oc2C)n1Cc1ccc(-c2ccccc2-c2nn[nH]n2)cc1`, the Potency result (in test [1]; in test [2]; in test [3]; in test [4]; in test [5]; in the test with Aromatase (Homo sapiens)) was “inactive” throughout.

`CN[C@@H]1[C@@H](O)[C@@H](O[C@@H]2[C@@H](O)[C@H](OC3OC(CN)=CCC3N)[C@@H](N)C[C@H]2N)OC[C@]1(C)O` (stereo not given in full): the Potency entry (in test [1]; in test [2]; in test [3]; in test [4]; in test [5]; with Aromatase (Homo sapiens)) was “inactive” throughout.

In the case of `CN(CCO)CC(O)Cn1cnc2c1c(=O)n(C)c(=O)n2C` (stereo not given) (tested in a mixture with another compound), the Potency entry (in test [1]; in test [2]; in test [3]; in test [4]; in test [5]; with Aromatase (Homo sapiens)) was “inactive” throughout.

Take `CC(C)C[C@H](NC(=O)[C@@H](Cc1c[nH]c2ccccc12)NC(=O)[C@H](Cc1ccc(O)cc1)NC(=O)[C@H](CO)NC(=O)[C@H](Cc1c[nH]c2ccccc12)NC(=O)[C@H](Cc1cnc[nH]1)NC(=O)[C@@H]1CCC(=O)N1)C(=O)N[C@@H](CCCN=C(N)N)C(=O)N1CCC[C@@H]1C(=O)NCC(N)=O`: the Potency result (in test [1]; in test [2]; in test [3]; in test [4]; in test [5]; with Aromatase (Homo sapiens)) was “inactive” in each case.

As for `CC(=O)Nc1ccc(NC(=S)NC(=O)c2ccc(C(C)(C)C)cc2)cc1`, the Potency in test [1] is 8.41 µM (active); in test [2] it was 2.66 µM (active). Also, the Potency entry (in test [3]; in test [4]; in test [5]; with Aromatase (Homo sapiens)) was “inactive” each time.

Regarding `COc1ccc(-c2noc(CC(=O)O)c2-c2ccc(OC)cc2)cc1`, the Potency entry (in test [1]; in test [2]; in test [3]; in test [4]; in test [5]; in the test with Aromatase (Homo sapiens)) was “inactive” in each case.

On to `CCCC(=O)Nc1ncnc2c1ncn2[C@@H]1O[C@@H]2COP(=O)(O)O[C@H]2[C@H]1OC(=O)CCC`, for which the Potency result (in test [1]; in test [2]; in test [3]; in test [4]; in test [5]; in the test with Aromatase (Homo sapiens)) was “inactive” in each case.

In the case of `CS(=O)(=O)c1ccc(C2=C(c3ccccc3)C(=O)OC2)cc1`, the Potency entry (in test [1]; in test [2]; in test [3]; in test [4]; in test [5]; with Aromatase (Homo sapiens)) was “inactive” throughout.

Turning to `c1ccc2c(c1)Sc1ccccc1N2CCN1CCCC1`, the Potency was 11.9 µM (active) in test [1] and 29.8 µM (active) in test [2]. For the same molecule, the Potency result (in test [3]; in test [4]; with Aromatase (Homo sapiens)) was “inactive” each time.

Consider `O=C(O)c1cc2ccccc2c(Cc2c(O)c(C(=O)O)cc3ccccc23)c1O`, for which the Potency entry (in test [1]; in test [2]; in test [3]; in test [4]; in the test with Aromatase (Homo sapiens)) was “inactive” each time.
